# Screens deposited in PubChem by National Center for Advancing Translational Sciences (NCATS).
# Only some compounds are listed: those with a hit (about 3% of all), similar ones and a draw of the others.
# Tb PYK inh = inhibitors of Trypanosoma brucei pyruvate kinase; AID 624173; Q57TT1; 0.12% of 410,000 active; TbPYK enzyme, Kinase-Glo Plus ATP luminescence, 45 min; Potency, µM (top dose mostly 76.8 µM), without a hit: at the top dose activity, negative = inhibition, most hits filed as inhibitors; note: nearly all actives have a fitted effect of over 50% in size
#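 T. brucei PYK with substrate was exposed to pin-transferred compounds across a concentration series, then started with 130 uM ADP (final). After 45 min at room temperature, Kinase-Glo Plus luminescence was read, normalized and curve-fitted.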
# Sm TGR block = S. mansoni TGR enzyme inhibition. Q962Y6. purified TGR, DTNB reduction, TNB absorbance 405 nm. Potency, µM (series often up to 114 µM), for inactives: at the top dose activity change, negative = inhibition, most hits filed as inhibitors. 3% of 360,000 active. AID 485364; note: nearly all actives have a fitted effect of over 60% in size
#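 TGR 20 nM + NADPH 100 uM (dispensed conc.), cpd preinc 15 min RT; start with NADPH (500 uM addition) then DTNB (15 mM addition). Kinetic TNB absorbance, 405 nm filter. Four-parameter Hill fit across titration.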
# LmPK inh = LmPK (Leishmania mexicana) enzyme inhibition; Q27686; purified LmPK, Kinase-Glo ATP luminescence, 1 h; Potency, µM (doses to about 57.5 µM), without a hit: top-dose activity change, negative = inhibition, hits mostly inhibitors; 0.37% of 290,000 active; AID 1721
# Target sequence (Q27686 whole entry, looked up): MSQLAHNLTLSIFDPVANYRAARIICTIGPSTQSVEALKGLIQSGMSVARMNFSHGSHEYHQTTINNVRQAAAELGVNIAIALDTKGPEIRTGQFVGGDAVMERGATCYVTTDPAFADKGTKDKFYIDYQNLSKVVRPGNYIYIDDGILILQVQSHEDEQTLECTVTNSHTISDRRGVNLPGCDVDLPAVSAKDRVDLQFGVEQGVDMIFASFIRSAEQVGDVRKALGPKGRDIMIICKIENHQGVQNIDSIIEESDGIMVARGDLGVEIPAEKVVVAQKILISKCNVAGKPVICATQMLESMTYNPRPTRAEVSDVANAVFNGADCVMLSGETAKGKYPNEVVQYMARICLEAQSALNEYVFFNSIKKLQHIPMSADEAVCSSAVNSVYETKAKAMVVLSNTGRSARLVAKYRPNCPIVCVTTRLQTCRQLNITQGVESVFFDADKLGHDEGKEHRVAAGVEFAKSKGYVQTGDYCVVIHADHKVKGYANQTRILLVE
#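 Screened at intermediate enzyme activity to detect both inhibitors and activators: LmPK at 0.1 nM, with a 0.5 nM enzyme column as activation reference. PEP 0.5 mM, ADP 0.1 mM; ATP detected by luminescence after 1 h.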
# RE007 growth inh = less growth of the S. pombe RE007 Vpr strain | 0.21% of 360,000 active | S. pombe RE007 Vpr strain, BacTiter-Glo ATP luminescence, 24 h | Potency, µM (titrated, usually from 92.2 µM), for the others: at the top dose activity change, negative = less growth, usual class: inhibitors; active = well fitted falling curve with a large enough effect; inconclusive = small, poorly fitted or top-dose-only effect; inactive = no such curve, though single readings can be large or run the other way; note: nearly all actives have a fitted effect of over 50% in size
#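 Fission yeast RE007 carrying one integrated HIV-1 vpr copy, seeded at OD 0.01 in PMG+AL medium with 23 nL pinned compound. Grown 24 h at 30 degrees; viability read by BacTiter-Glo luminescence after 5 min.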
# Active calls of the source: *; u = inconclusive; x = no result given; [ ] = another dose, or the depositor's remark. Unless noted, calls come from the whole dose curve; as a rule, active = well fitted curve in the direction sought with a large enough effect; inconclusive = small, poorly fitted or top-dose-only effect, or another doubt; inactive = no such curve, though single readings can be large; an effect the other way counts as inactive or inconclusive. % is set by controls: 0 for no effect and ±100 for the full control effect; potency is the fitted concentration of half-maximal effect.
SMILES,Tb PYK inh,Sm TGR block,LmPK inh,RE007 growth inh
Cc1ccc(N2C(=O)CS(=O)(=O)C23C(=O)N(Cc2ccccc2C)c2ccccc23)cc1Cl (configuration not stated),2%,3%,x,x
COc1ccc2ccc(O)c(CN(C)CC(=O)Nc3ccccc3C(F)(F)F)c2c1,-16%,1.8µM*,2%,-12%
CC(=O)n1c(=O)c2ccccc2c(=O)n1-c1ccccc1,-3%,32µM*,-1%,3%
CCN(CC)CC(=O)Nc1sc(C)cc1C(=O)c1ccccc1,-1%,-12%,-1%,-9%
CCOC(=O)C1=C(CC)OC(N)=C(C#N)C1c1ccc(NC(C)=O)cc1 (configuration not stated),-11%,11µM*,-1%,6%
CCc1c(C(C)S(=O)(=O)c2ccccc2)[nH]c(=O)n1CC (configuration not stated),-16%,1µM*,4%,-5%
Cc1ccc(NC(=O)O/N=C/c2ccc(N(C)C)cc2)cc1,-9%,2%,5%,-15%
COc1ccc(NC(=O)CN(C)CC(=O)NCc2ccc(C)cc2)cc1,-1%,-7%,x,-17%
O=C1/C(=C/c2cccnc2)SC(=S)N1CC1CCCO1 (configuration not stated),-3%,-10%,-1%,6%
Cc1ccc(CC(=O)Nc2c(C(=O)N3CCN(c4ccccc4)CC3)oc3ccccc23)cc1,-3%,-3%,x,x
Oc1ccc2ccccc2c1CN1CCOCC1,4%,0.45µM*,7%,-27%
CCCC(=O)NC(Oc1ccc(C(C)=O)cc1)C(Cl)(Cl)Cl (configuration not stated),0%,28µM*,1%,-15%
Clc1ccc(-n2nnc(-c3nccs3)n2)cc1Cl,u,-4%,-3%,5%
CCOC(=O)c1ccc(N2N=C(C)/C(=C/C=C/c3ccco3)C2=O)cc1,1%,u,0%,-9%
CC(C)NC(=O)c1ccc2c3n(nc2c1)-c1ccccc1CO3,u,6%,13µM*,-30%
COc1ccccc1N1CCN(Cc2ccc(OC)c(OC)c2OC)CC1,x,5%,8%,11%[3.69 µM]
COc1ccc(S(=O)(=O)N2CCC(c3nc4ccccc4[nH]3)CC2)cc1,-2%,-8%,-5%,-18%
Cc1cccc(-c2nc(SCC(=O)Nc3ccc4c(c3)OCO4)c(-c3ccccc3)[nH]2)c1,-7%,-7%,x,x
CCOC(=O)c1ccc(NC(=O)CC2C(=O)OCCN2CC)cc1 (configuration not stated),2%,22µM*,1%,5µM*
COc1cccc(NC(=S)NC(=O)/C=C/c2ccco2)c1,-13%,10µM*,12%,-16%
O=C1C(=O)N(Cc2ccco2)C(c2cccc(Cl)c2)/C1=C(\O)c1ccc2c(c1)OCCO2 (configuration not stated),-1%,35µM*,7%,2%
Nc1ccc(N(CCO)CCO)cc1,-9%,7.1µM*,-18%,-11%
COc1cccc(/C=N/Nc2ncccc2[N+](=O)[O-])c1OC,u,-3%,14µM*,u
Cn1cnnc1SCC(=O)NNC(=O)c1ccc([N+](=O)[O-])cc1,1%,x,x,0%
O=c1cc(O)n(-c2ccccc2)c(=S)[nH]1,u,2µM*,1%,8%
SMILES,Tb PYK inh,Sm TGR block,LmPK inh,RE007 growth inh
C=CSc1sc(Cl)c(N2CCOCC2)c1[N+](=O)[O-],-1%,x,1%,8%
COc1cccc(CN2CCN(Cc3ccc(O)c(OC)c3)CC2CCO)c1 (configuration not stated),-5%,35µM*,1%,-5%
CCN(CC)C(NC(=O)Cc1ccccc1)C(Cl)(Cl)Cl (configuration not stated),-6%,18µM*,1%,-3%
CC(C)C(NC(=O)OCc1ccccc1)C(=O)OCC(=O)NCc1ccco1 (configuration not stated),-16%,28µM*,-2%,-28%
CC(C)(C)C1CCc2c(sc(NC(=O)CCC(=O)O)c2C(=O)Nc2ccccc2C(F)(F)F)C1 (configuration not stated),-7%,-1%,x,x
Cc1cccc(NS(=O)(=O)c2ccc(Cl)c(C(=O)Nc3ccccc3C)c2)c1,2%,9%,x,x
CC(C)=CCC1=C(OCC(=O)O)C(=O)c2ccccc2C1=O,-9%,10µM*,9%,u
